According to PubChem BioAssay AID1159580 (chemical genetic matrix, 2015):
Values joined by “and” are separate entries in the source; they are usually repeats but may differ in a detail not shown here. Equal values may be shown once. Hit rate of the full screen: of about 5,500 compounds, about 2,000 (36%) were called active. Another 18% or so got no clear call; they are omitted. No stated cut-off is given here; in the data, active means normalized growth mostly below about 0.91 (no sharp cut-off); inconclusive means no clear call, values can overlap the other calls; inactive means mostly above about 0.92. The list shows a part of the results.

Assay: chemical genetic growth profiling, strain panel (AID 1159580);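 further: tested at 20 µM; growth read once vehicle control cultures reached saturation at 30 °C; 1 = growth at the plate median or of vehicle wells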
Conditions: S. cerevisiae deletion strains, growth OD

Measured: normalized growth

COc1ccc2c(c1OC)C(=O)OC2[C@H]1c2c(cc3c(c2OC)OCO3)CCN1C (some centres not stated)
inactive: locus YAL013W, strain DEP1, stronger effect = lower value 1.01 | locus YAL021C, strain ccr4, stronger effect = lower value 1.02 | locus YAL026C, strain drs2, stronger effect = lower value 1.02 | locus YAL030W, strain snc1, stronger effect = lower value 1.02 | locus YBL061C, strain skt5, stronger effect = lower value 1.01 | locus YBR009C, strain hhf1, stronger effect = lower value 1.02 | locus YBR021W, strain FUR4, stronger effect = lower value 1.01 | locus YBR023C, strain chs3, stronger effect = lower value 1.02 | locus YBR171W, strain sec66, stronger effect = lower value 1.01 | locus YBR229C, strain ROT2, stronger effect = lower value 1.01 | locus YBR231C, strain swc5, stronger effect = lower value 1.01 | locus YBR279W, strain paf1, stronger effect = lower value 1.01 | locus YCL011C, strain gbp2, stronger effect = lower value 1.02 | locus YCL016C, strain dcc1, stronger effect = lower value 1.02 | locus YCL029C, strain bik1, stronger effect = lower value 0.987 | locus YCL061C, strain MRC1, stronger effect = lower value 1.01 | locus YCL069W, strain vba3, stronger effect = lower value 1.01 | locus YCR088W, strain abp1, stronger effect = lower value 1.01 | locus YDL005C, strain med2, stronger effect = lower value 0.995 | locus YDL035C, strain GPR1, stronger effect = lower value 1.01 | locus YDL040C, strain nat1, stronger effect = lower value 1 | locus YDL074C, strain BRE1, stronger effect = lower value 1.04 | locus YDL101C, strain DUN1, stronger effect = lower value 1 | locus YDL134C, strain PPH21, stronger effect = lower value 1.01 | locus YDL185W, strain tfp1, stronger effect = lower value 0.966 | locus YDL192W, strain arf1, stronger effect = lower value 0.968 | locus YDR001C, strain nth1, stronger effect = lower value 1 | locus YDR069C, strain doa4, stronger effect = lower value 1.02 | locus YDR101C, strain arx1, stronger effect = lower value 0.995 | locus YDR137W, strain rgp1, stronger effect = lower value 1.04 | locus YDR159W, strain sac3, stronger effect = lower value 0.953 | locus YDR162C, strain NBP2, stronger effect = lower value 0.983 | locus YDR195W, strain ref2 0.993 | locus YDR297W, strain sur2, stronger effect = lower value 1.02 | locus YDR318W, strain mcm21, stronger effect = lower value 0.965 | locus YDR334W, strain swr1, stronger effect = lower value 1 | locus YDR335W, strain msn5, stronger effect = lower value 1.01 | locus YDR388W, stronger effect = lower value 0.985 | locus YDR392W, strain spt3, stronger effect = lower value 0.892 | locus YDR502C, strain sam2, stronger effect = lower value 0.984 | locus YEL003W, strain gim4, stronger effect = lower value 1.02 | locus YEL037C, strain rad23, stronger effect = lower value 1 | locus YEL061C, strain CIN8 (second series), stronger effect = lower value 0.996 | locus YEL061C, strain CIN8, stronger effect = lower value 1 | locus YER015W, strain faa2, stronger effect = lower value 1.01 | locus YER016W, strain bim1, stronger effect = lower value 1 | locus YER110C, stronger effect = lower value 0.994 | locus YER111C, strain swi4, stronger effect = lower value 1.01 | locus YER155C, strain BEM2 (second series), stronger effect = lower value 0.98 | locus YER155C, strain BEM2, stronger effect = lower value 0.992 | locus YER167W, strain BCK2, stronger effect = lower value 1 | locus YFR010W, strain ubp6, stronger effect = lower value 1 | locus YGL078C, strain dbp3, stronger effect = lower value 0.989 | locus YGL086W, strain mad1, stronger effect = lower value 1.01 | locus YGL167C, strain pmr1, stronger effect = lower value 1.01 | locus YGL173C, strain kem1, stronger effect = lower value 1.01 | locus YGL227W, strain vid30, stronger effect = lower value 1.01 | locus YGL240W, strain doc1, stronger effect = lower value 1.02 | locus YGL248W, strain PDE1, stronger effect = lower value 1.01 | locus YGL253W, strain hxk2, stronger effect = lower value 1.02 | locus YGR135W, strain pre9, stronger effect = lower value 0.986 | locus YGR252W, strain gcn5, stronger effect = lower value 1.19 | locus YHR013C, strain ard1, stronger effect = lower value 1.02 | locus YHR027C, strain rpn1, stronger effect = lower value 1.01 | locus YHR030C, strain SLT2, stronger effect = lower value 0.995 and 0.993 | locus YHR079C, strain IRE1 (second series), stronger effect = lower value 0.978 | locus YHR079C, strain IRE1, stronger effect = lower value 0.999 | locus YHR094C, strain hxt1, stronger effect = lower value 0.988 | locus YHR129C, strain ARP1, stronger effect = lower value 0.999 | locus YHR142W, strain chs7, stronger effect = lower value 1 | locus YHR200W, strain rpn10, stronger effect = lower value 0.98 | locus YIL066C, strain RNR3, stronger effect = lower value 1.01 | locus YIL073C, strain SPO22, stronger effect = lower value 0.857 | locus YIL125W, strain kgd1, stronger effect = lower value 0.986 | locus YIR030C, strain dcg1, stronger effect = lower value 0.997 | locus YJL092W, strain hpr5, stronger effect = lower value 1.01 | locus YJL095W, strain BCK1 (second series), stronger effect = lower value 1.01 | locus YJL095W, strain BCK1, stronger effect = lower value 1.02 and 1 | locus YJL115W, strain asf1, stronger effect = lower value 1.01 | locus YJL129C, strain trk1, stronger effect = lower value 0.995 | locus YJL134W, strain LCB3, stronger effect = lower value 0.996 | locus YJL154C, strain vps35, stronger effect = lower value 1.02 | locus YJL164C, strain tpk1, stronger effect = lower value 1.03 | locus YJL166W, strain qcr8, stronger effect = lower value 1 | locus YJL168C, strain set2, stronger effect = lower value 0.987 | locus YJL187C, strain SWE1 (second series), stronger effect = lower value 0.997 | locus YJL187C, strain SWE1, stronger effect = lower value 1.02
